Measurements: PubChem BioAssay (NCATS)
“And” between values parts separate entries of the source, which are not always exact repeats. Equal values may be shown once. Results filed as inconclusive are left out. The source made the active and inactive calls. Unless noted, the call rests on the fitted dose curve; in most records, active means well fitted curve in the direction sought with a large enough effect; inconclusive means small, poorly fitted or top-dose-only effect, or another doubt; inactive means no such curve, though single readings can be large; an effect the other way counts as inactive or inconclusive.

Experiments:
[1] = biological target: Cellular tumor antigen p53 (Homo sapiens) (UniProt P04637); test: Primary qHTS for small molecule compounds that upregulate eGFP-tagged delta133p53alpha (in N-terminal) cells. (AID 2060322); conditions: NCI-H358 eGFP-delta133p53alpha fluorescence, 24 h; activation: hits give high values; further: nearly all actives have a fitted effect of over 75% in size; further: potency means the concentration at half of the fitted maximal effect;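 on activation: cells pre-induced with doxycycline then dosed without doxycycline; series mostly up to about 56 µM; 0% = DMSO vehicle and 100% = reference activator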
Sequence of Cellular tumor antigen p53 (Homo sapiens) (P04637 whole entry, looked up): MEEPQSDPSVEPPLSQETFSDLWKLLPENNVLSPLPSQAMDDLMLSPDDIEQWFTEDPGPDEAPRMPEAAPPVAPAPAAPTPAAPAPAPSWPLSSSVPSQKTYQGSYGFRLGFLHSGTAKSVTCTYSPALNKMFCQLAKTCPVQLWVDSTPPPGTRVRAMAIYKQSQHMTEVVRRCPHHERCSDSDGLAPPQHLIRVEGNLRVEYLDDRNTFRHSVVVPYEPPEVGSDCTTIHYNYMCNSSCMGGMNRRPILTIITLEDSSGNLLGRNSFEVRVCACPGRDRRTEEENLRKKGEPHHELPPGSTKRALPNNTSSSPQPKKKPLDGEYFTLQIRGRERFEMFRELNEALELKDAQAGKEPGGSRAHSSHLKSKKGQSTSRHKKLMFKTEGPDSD
How it was run: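 NCI-H358 cells pre-induced 24 h with 10 ng/ml doxycycline for eGFP-delta133p53alpha, plated dox-free and exposed 24 h at 37C to titrated compounds. Fixed, Hoechst-stained; gated GFP peak intensity by laser scanning cytometry, normalized to DMSO (0%) and 57.5 uM 5-azacytidine (100%).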

[2] = biological target: Cellular tumor antigen p53 (Homo sapiens) (UniProt P04637); test: Primary qHTS for small molecule compounds that upregulate eGFP-tagged delta133p53alpha (in C-terminal) cells. (AID 2060324); further: potency means the concentration at half of the fitted maximal effect
How it was run: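 Readout: filtered GFP peak intensity of gated cells (laser scanning cytometer), normalized plate-wise to intraplate controls, DMSO wells = 0% activity. Cells: NCI-H358 D133p53a-eGFP, dox 100 ng/ml 24 h beforehand, then compound 24 h, 37 °C.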

[3] = biological target: Aldehyde dehydrogenase, mitochondrial (Homo sapiens) (UniProt P05091); test: qHTS for Inhibitors of the Aldehyde Dehydrogenase Family (ALDH2) Validation screens (AID 2061302; active means well fitted inhibition curve with a large enough effect; title and protocol of this record describe different tests;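 further: plate controls were DMSO vehicle for no effect and maximal DPI positive control response for full effect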)
[4] = biological target: Retinaldehyde dehydrogenase 3 (Homo sapiens) (UniProt P47895); test: qHTS for Inhibitors of the Aldehyde Dehydrogenase Family (ALDH1A3) Validation screen (AID 2061312); further: on the % scale 0 is the no-effect control and ±100 the full control effect; nearly all actives have a fitted effect of over 45% in size
[5] = BET inhibitor-based combinations targeting novel dependencies in MECOM-rearranged (r) AML: SET-2 cell line (AID 2202231); conditions: SET-2 AML cells viability, CellTiter-Glo luminescence, 48 h; viability: hits give low values, concentration not given here; further: nearly all actives have a fitted effect of over 35% in size; further: potency means the concentration at half of the fitted maximal effect;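 on viability: plate controls were DMSO treated cells for no effect and wells without cells for full effect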
How it was run: (§1)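 A 48 hr incubation preceded viability reading by CellTiter-Glo, with 15 min room-temperature development. Dose series had 11 points; normalization used DMSO and empty wells; AUC was computed and mean-centered per line as Z-AUC.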

[6] = BET inhibitor-based combinations targeting novel dependencies in MECOM-rearranged (r) AML: OCI-AML3 cell line (AID 2202232); conditions: Potency: OCI-AML3 viability; further: nearly all actives have a fitted effect of over 35% in size; further: potency means the concentration at half of the fitted maximal effect
How it was run: as §1

[7] = BET inhibitor-based combinations targeting novel dependencies in MECOM-rearranged (r) AML: MV-4-11 cell line (AID 2202233); further: nearly all actives have a fitted effect of over 45% in size; further: potency means the concentration at half of the fitted maximal effect
How it was run: (§2)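 Each compound is tested in an 11-point concentration series against 500 seeded cells/well for 48 hr. The luminescent viability signal is normalized to DMSO and blank wells, then reduced to AUC and a cell-line-centred Z-AUC.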

[8] = BET inhibitor-based combinations targeting novel dependencies in MECOM-rearranged (r) AML: HNT-34 cell line (AID 2202234); further: nearly all actives have a fitted effect of over 35% in size; further: potency means the concentration at half of the fitted maximal effect
How it was run: as §2

[9] = BET inhibitor-based combinations targeting novel dependencies in MECOM-rearranged (r) AML: UCSD-AML1 cell line (AID 2202235); further: nearly all actives have a fitted effect of over 40% in size; further: potency means the concentration at half of the fitted maximal effect
How it was run: as §2

[10] = BET inhibitor-based combinations targeting novel dependencies in MECOM-rearranged (r) AML: AML-191 cell line (AID 2202236; further: nearly all actives have a fitted effect of over 35% in size; further: potency means the concentration at half of the fitted maximal effect)
How it was run: as §1

[11] = BET inhibitor-based combinations targeting novel dependencies in MECOM-rearranged (r) AML: AML-194 cell line (AID 2202237; further: nearly all actives have a fitted effect of over 40% in size; further: potency means the concentration at half of the fitted maximal effect)
How it was run: as §1

O=C(O)C1CCCN(CCC=C(c2ccccc2)c2ccccc2)C1 (stereo not drawn)
inactive: activation [1] -10.3% | Potency [2] | Potency [3] | Potency [4] | viability [5] 117% | Potency [6] | Potency [7] | Potency [8] | Potency [9] | Potency [10] | Potency [11]

CNC[C@H](O)c1ccc(O)c(O)c1
inactive: activation [1] 2.51% and 2.46% and 10.6% | Potency [2] | Potency [3] | Potency [4] | viability [5] 103% | Potency [6] | Potency [8] | Potency [9] | Potency [10] | Potency [11]

NC(=O)c1cnccn1
inactive: activation [1] -1.69% and -18.4% and -16.9% | Potency [2] | Potency [3] | Potency [4] | viability [5] 105% | Potency [6] | Potency [7] | Potency [8] | Potency [9] | Potency [10] | Potency [11]

COc1cccc(-c2cc(=O)c3ccccc3o2)c1N
active: Potency [6] 5.25 µM | Potency [7] 20.9 µM | Potency [10] 14.8 µM
inactive: activation [1] 10.5% and -44.6% | Potency [2] | Potency [3] | Potency [4] | viability [5] 100% | Potency [9]

Nc1nnc(-c2cccc(Cl)c2Cl)c(N)n1
inactive: activation [1] 5.86% and 2.46% and -39.9% | Potency [2] | Potency [3] | Potency [4] | viability [5] 116% | Potency [6] | Potency [7] | Potency [8] | Potency [9] | Potency [10] | Potency [11]

NS(=O)(=O)c1cc2c(cc1Cl)NCNS2(=O)=O
inactive: activation [1] -8.47% and 26.3% and -35.3% | Potency [2] | Potency [3] | Potency [4] | viability [5] 107% | Potency [6] | Potency [8] | Potency [9] | Potency [10] | Potency [11]

Nc1ncnc2c1ncn2[C@@H]1O[C@H](CO)[C@@H](O)[C@H]1O
inactive: activation [1] 6.69% and -13% | Potency [2] | Potency [3] | Potency [4] | viability [5] 126% | Potency [6] | Potency [7] | Potency [8] | Potency [9] | Potency [10] | Potency [11]

O=C1CCC(N2C(=O)c3ccccc3C2=O)C(=O)N1 (stereo not drawn)
inactive: activation [1] -0.565% and -9.78% and -7.37% | Potency [2] | Potency [3] | Potency [4] | viability [5] 112% | Potency [6] | Potency [7] | Potency [8] | Potency [9] | Potency [10] | Potency [11]

COc1cc(SC)ccc1C(=O)N1CCC(Cc2ccccc2)CC1
inactive: activation [1] 14.6% | Potency [2] | Potency [3] | Potency [4] | viability [5] 97% | Potency [6] | Potency [9] | Potency [10] | Potency [11]
active: Potency [7] 20.9 µM

O=c1c(O)c(-c2ccc(O)cc2O)oc2cc(O)cc(O)c12
inactive: activation [1] 15.3% and -27.9% | Potency [2] | Potency [3] | Potency [4] | viability [5] 122% | Potency [6] | Potency [7] | Potency [8] | Potency [10] | Potency [11]

CN(CCOc1ccc(NS(C)(=O)=O)cc1)CCc1ccc(NS(C)(=O)=O)cc1
inactive: activation [1] -5.08% and 6.34% and 4.63% | Potency [2] | Potency [3] | Potency [4] | viability [5] 110% | Potency [6] | Potency [7] | Potency [8] | Potency [9] | Potency [10] | Potency [11]

Nc1nc2c(ncn2COC(CO)CO)c(=O)[nH]1
inactive: activation [1] -11.7% | Potency [2] | Potency [3] | Potency [4] | viability [5] 113% | Potency [6] | Potency [7] | Potency [8] | Potency [10] | Potency [11]

CN(C)c1nc(N(C)C)nc(N(C)C)n1
inactive: activation [1] -31.8% and -1.51% and -37.1% | Potency [2] | Potency [3] | Potency [4] | viability [5] 111% | Potency [6] | Potency [7] | Potency [8] | Potency [9] | Potency [11]

Cc1cnc(C(=O)NCCc2ccc(S(=O)(=O)NC(=O)NC3CCCCC3)cc2)cn1
inactive: activation [1] -31.3% and -14.1% and 0.362% | Potency [2] | Potency [3] | Potency [4] | viability [5] 105% | Potency [6] | Potency [7] | Potency [8] | Potency [10] | Potency [11]

CNC[C@H](O)c1cccc(O)c1
inactive: activation [1] -9.21% and 8.41% and -4.95% | Potency [2] | Potency [3] | Potency [4] | viability [5] 112% | Potency [6] | Potency [8] | Potency [9] | Potency [11]

CCCCNc1cc(C(=O)O)cc(S(N)(=O)=O)c1Oc1ccccc1
inactive: activation [1] 1.67% and 7.38% and -16.3% | Potency [2] | Potency [3] | Potency [4] | viability [5] 115% | Potency [6] | Potency [7] | Potency [8] | Potency [9] | Potency [10]

CCCCN(CCCC)CC(O)c1cc(Cl)cc2c1-c1ccc(Cl)cc1/C2=C/c1ccc(Cl)cc1 (stereo not drawn)
inactive: activation [1] 22.6% and -82.3% | Potency [2] | Potency [3] | Potency [4] | viability [5] 104% | Potency [6] | Potency [7] | Potency [8] | Potency [9] | Potency [10] | Potency [11]

Cc1ccc(C(=O)Nc2ccc(S(=O)(=O)O)c3cc(S(=O)(=O)O)cc(S(=O)(=O)O)c23)cc1NC(=O)c1cccc(NC(=O)Nc2cccc(C(=O)Nc3cc(C(=O)Nc4ccc(S(=O)(=O)O)c5cc(S(=O)(=O)O)cc(S(=O)(=O)O)c45)ccc3C)c2)c1
inactive: activation [1] -19.3% and -10.7% and -18.3% | Potency [2] | Potency [3] | Potency [4] | viability [5] 108% | Potency [6] | Potency [7] | Potency [8] | Potency [9] | Potency [10] | Potency [11]

C1COC(NC(C2CC2)C2CC2)=N1
inactive: activation [1] 11% and 4.18% | Potency [2] | Potency [3] | Potency [4] | viability [5] 117% | Potency [6] | Potency [7] | Potency [8] | Potency [9] | Potency [10] | Potency [11]

Nc1nc2c(ncn2COCCO)c(=O)[nH]1
inactive: activation [1] 6.69% and 13.1% | Potency [2] | Potency [3] | Potency [4] | viability [5] 125% | Potency [6] | Potency [7] | Potency [8] | Potency [9] | Potency [10] | Potency [11]

CCN(CC)CCNC(=O)c1c(C)[nH]c(/C=C2\C(=O)Nc3ccc(F)cc32)c1C
active: Potency [1] 4.9 µM and 26.9 µM | Potency [2] 6.75 µM | Potency [5] 16.6 µM | Potency [6] 5.9 µM | Potency [7] 0.0468 µM | Potency [8] 1.86 µM | Potency [9] 3.72 µM | Potency [10] 3.72 µM | Potency [11] 4.68 µM
inactive: Potency [3] | Potency [4]

CC(C)C[C@H](NC(=O)[C@@H](O)[C@H](N)Cc1ccccc1)C(=O)O
inactive: activation [1] -10.8% | Potency [2] | Potency [3] | Potency [4] | viability [5] 104% | Potency [6] | Potency [7] | Potency [8] | Potency [9] | Potency [10] | Potency [11]

CCOC(=O)C1=C(O)C(=O)N(Cc2ccccc2)C1
inactive: activation [1] -27.1% | Potency [2] | Potency [3] | Potency [4] | viability [5] 93.1% | Potency [6] | Potency [8] | Potency [9] | Potency [10] | Potency [11]

NC(=O)c1ncn([C@@H]2O[C@H](CO)[C@@H](O)[C@H]2O)c1O
inactive: activation [1] -26.8% and 40.7% | Potency [2] | Potency [3] | Potency [4] | viability [5] 109% and 121% | Potency [6] | Potency [8] | Potency [9] | Potency [10] | Potency [11]

CCOC(=O)C(C)(C)Oc1ccc(Cl)cc1
inactive: activation [1] 14.3% and -37.9% and -27.7% | Potency [2] | Potency [3] | Potency [4] | viability [5] 112% | Potency [6] | Potency [7] | Potency [8] | Potency [9] | Potency [10] | Potency [11]

CCn1cc(C(=O)O)c(=O)c2cc(F)c(N3CCNC(C)C3)c(F)c21 (stereo not drawn)
inactive: activation [1] -0.837% and 16.4% and -15.6% | Potency [2] | Potency [3] | Potency [4] | viability [5] 95.2% | Potency [6] | Potency [7] | Potency [8] | Potency [9] | Potency [10]

CC12CC3CC(C)(C1)CC(N)(C3)C2
inactive: activation [1] -20.9% and 13.4% and -0.343% | Potency [2] | Potency [3] | Potency [4] | viability [5] 110% | Potency [6] | Potency [8] | Potency [9] | Potency [10] | Potency [11]

CC(C(=O)O)c1cccc(C(=O)c2ccccc2)c1 (stereo not drawn)
inactive: activation [1] 8.47% and 8.5% and -11% | Potency [2] | Potency [3] | Potency [4] | viability [5] 117% | Potency [6] | Potency [7] | Potency [8] | Potency [10] | Potency [11]

COc1ccc2[nH]cc(CCNC(C)=O)c2c1
inactive: activation [1] 4.42% and -13.4% and -16.3% | Potency [2] | Potency [3] | Potency [4] | viability [5] 124% | Potency [6] | Potency [7] | Potency [8] | Potency [9] | Potency [10] | Potency [11]

C[C@@H](c1ncncc1F)[C@](O)(Cn1cncn1)c1ccc(F)cc1F
inactive: activation [1] -3.85% and -2.78% | Potency [2] | Potency [3] | Potency [4] | viability [5] 105% | Potency [6] | Potency [7] | Potency [8] | Potency [9] | Potency [10] | Potency [11]

CCOC(=O)C(C)Oc1cccc2c(=O)n(CC(=O)Nc3ccc4c(c3)OCCO4)ccc12 (stereo not drawn)
active: Potency [6] 3.72 µM | Potency [7] 3.32 µM
inactive: activation [1] -0.568% and 16.2% | Potency [2] | Potency [3] | Potency [4] | viability [5] 114% | Potency [10] | Potency [11]

Cc1cnc(NC(=O)C2=C(O)c3ccccc3S(=O)(=O)N2C)s1
inactive: activation [1] -27.7% and -26.4% and -6.82% | Potency [2] | Potency [3] | Potency [4] | viability [5] 110% and 107% and 111% | Potency [6] | Potency [7] | Potency [8] | Potency [9] | Potency [10] | Potency [11]
